# Measured values as given in paper PMC7819943, “Rice protein-binding microarrays: a tool to detect cis-acting elements near promoter regions in rice”.
# The full ranking holds about 39,000 sequences; the median of “fluorescence intensity (a.u.)” is about 4,300, and the highest 2% start at about 39,000. This excerpt belongs to a sample that is enriched for the highest values.
# Target: T1, OsSMF1 (Oryza sativa, UniProt Q6ZLB0 1-436)
# T1 sequence: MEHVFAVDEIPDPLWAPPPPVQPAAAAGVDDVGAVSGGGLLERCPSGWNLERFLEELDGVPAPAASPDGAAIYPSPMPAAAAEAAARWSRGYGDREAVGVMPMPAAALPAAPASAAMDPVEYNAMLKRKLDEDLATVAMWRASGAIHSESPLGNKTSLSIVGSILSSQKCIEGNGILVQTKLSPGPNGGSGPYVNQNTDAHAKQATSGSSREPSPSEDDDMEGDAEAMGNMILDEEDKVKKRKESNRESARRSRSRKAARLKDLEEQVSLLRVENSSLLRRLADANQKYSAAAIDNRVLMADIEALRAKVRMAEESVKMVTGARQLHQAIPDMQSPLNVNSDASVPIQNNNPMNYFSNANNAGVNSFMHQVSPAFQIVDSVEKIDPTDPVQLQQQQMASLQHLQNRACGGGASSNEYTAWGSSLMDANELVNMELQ
# Assay: protein-binding microarray (RPBM); PBS, 2% BSA, 51.3 ng/ul salmon testes DNA, 50 uM zinc acetate, 200 nM TF, 25 C, 1 h; high values mean tight binding
# Conditions: protein: recombinant; tags: N-terminal polyhistidine and DsRed monomer fusion (pET32a); chain copies: 2; label: CyDye5-dUTP incorporated in the synthesized complementary strand; 3' TTTTT single-stranded linker to array surface; dsDNA, one strand shown
# How it was run: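 Using Ni–NTA, transcription factors fused N-terminally to polyhistidine and DsRed were purified after expression in E. coli BL21-CodonPlus. These were incubated at 200 nM with a blocked, double-stranded custom Agilent array for 1 h at 25 °C in a buffer containing 50 µM zinc acetate, and the array was washed. The binding signal is per-feature fluorescence intensity (arbitrary units) on an Axon 4000B scanner.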
row,Sequence,binding signal
1,TTTAGTAGTTTGAAAAGCATACGCGCGGAAACCGAGCAAGCGGAGTCACCTAGTGCAG,3190 fluorescence intensity (a.u.)
2,GAAGGCGGCGGGGTGGCGAAGTGGCGAGGAGGAGACGGGGCGGAGTCACCTAGTGCAG,4910 fluorescence intensity (a.u.)
3,TCTGACTGCCTCCGTCACTCCGTGCCTCGTTGGGAGCAGCCGGAGTCACCTAGTGCAG,5300 fluorescence intensity (a.u.)
4,GGATCGAAACTTGTGTTAAACACGTCAACTTCATGCATCTCGGAGTCACCTAGTGCAG,3310 fluorescence intensity (a.u.)
5,CGGCTTCCCGACGGTGGCGGCGCACGTGGGCGAGGCTGAGCGGAGTCACCTAGTGCAG,3800 fluorescence intensity (a.u.)
6,ATGTCGTAGCTTTTAATTATATACTACTATAAATTTGATTCGGAGTCACCTAGTGCAG,43700 fluorescence intensity (a.u.)
7,TGTGACCCATTCTAATACAATAAATCTGGACATGTGTACTCGGAGTCACCTAGTGCAG,3630 fluorescence intensity (a.u.)
8,AGGACACGTAGCATTTCCTCCTCAAGCAAGAGGAGCAGTACGGAGTCACCTAGTGCAG,4000 fluorescence intensity (a.u.)
9,CAGGGAGCATTGAGATTCACTTTGTCACGATGGTAATATACGGAGTCACCTAGTGCAG,22600 fluorescence intensity (a.u.)
10,GTTTATTCCAAGTGGTGGATGCTGATGAATTAAGTATATACGGAGTCACCTAGTGCAG,3140 fluorescence intensity (a.u.)
11,AAAGTCAATATAGGAATACAATTTAGAAGTAACTTAAATTCGGAGTCACCTAGTGCAG,25600 fluorescence intensity (a.u.)
12,CTCAGTATATATGTTTTGAATTCATTATGACATCTTTACACGGAGTCACCTAGTGCAG,3360 fluorescence intensity (a.u.)
13,AACCCTAGCCACTCTCGTTTCATTGGTCTGACTTATTGGGCGGAGTCACCTAGTGCAG,14700 fluorescence intensity (a.u.)
14,CAACCTCCGATTTCCAAATCCAGTTGTCTTCTTCTTCCCCCGGAGTCACCTAGTGCAG,7150 fluorescence intensity (a.u.)
15,TTCTAATTACTATTTAAGCTTATCCTAATTAACTCACATGCGGAGTCACCTAGTGCAG,3230 fluorescence intensity (a.u.)
16,AAGTCCTCCCACAAGTCAACCAACCAAAACCACGTCCAAACGGAGTCACCTAGTGCAG,3420 fluorescence intensity (a.u.)
17,ATTAAGCCCTCAATCGGCACAGGCGAGGAGTTCTCATCACCGGAGTCACCTAGTGCAG,12000 fluorescence intensity (a.u.)
18,TTAAAGAAATGGTTGGTGCTGCTCCGACTCCCTGTTTCCTCGGAGTCACCTAGTGCAG,16200 fluorescence intensity (a.u.)
19,AGTTTGCTGCCCACTTCAGTAGGTTACAATACAATTATACCGGAGTCACCTAGTGCAG,65300 fluorescence intensity (a.u.)
20,GCTGGGTTTTCGAGGAGGCCTGACTGGATCATACTCGACTCGGAGTCACCTAGTGCAG,3250 fluorescence intensity (a.u.)
21,GATTCGAGATTCAGGTAGGTTGTATAGTTCACGGGAGCAACGGAGTCACCTAGTGCAG,64500 fluorescence intensity (a.u.)

row,Sequence,binding signal
1,CTGTTTCAGCACCACTGAGTTCGCAGCAAATGACACAAGGCGGAGTCACCTAGTGCAG,3340 fluorescence intensity (a.u.)
2,GCTCTCGCTGACGCTGCCGCTCCGCCTGCCTCCGCCCGCGCGGAGTCACCTAGTGCAG,3900 fluorescence intensity (a.u.)
3,CACCAAACCCCAACCCACCTCCAGGTCATCCACCCACATCCGGAGTCACCTAGTGCAG,3900 fluorescence intensity (a.u.)
4,GCGAAGCAACATGCTGCTGCTCAAGAGGAGGAAGATGGTGCGGAGTCACCTAGTGCAG,3350 fluorescence intensity (a.u.)
5,CCCACCCCGCGTGCAGCTTAGGCGAACCCTCCTCCCTCCGCGGAGTCACCTAGTGCAG,3660 fluorescence intensity (a.u.)
6,ACTGCCATGGTTGCGGAGCAGGATGGTGACGTGGATCCCACGGAGTCACCTAGTGCAG,17700 fluorescence intensity (a.u.)
7,AGCTGGTGATGAGCAGCGTCACCAATTCTTCCTGGACGCCCGGAGTCACCTAGTGCAG,4190 fluorescence intensity (a.u.)
8,TGGGTGAGAGTTTGAACCCGAACATATGACACATCTATGTCGGAGTCACCTAGTGCAG,3270 fluorescence intensity (a.u.)
9,CAAAATACTCAAGCGGCGGCATTGTCATCTTCCTCCTCCCCGGAGTCACCTAGTGCAG,3550 fluorescence intensity (a.u.)
10,AGAGCTGAGCCTTATGTGTGGTCTGTCTGTGCCTAGTCGACGGAGTCACCTAGTGCAG,48400 fluorescence intensity (a.u.)
11,CACAGTCGACGACACCCTCCATCTCCGTCCCTCCCACTCCCGGAGTCACCTAGTGCAG,7160 fluorescence intensity (a.u.)
12,ACGTTCCACTCGCGCGCCTCCACGTCAGCACCCACTGTGGCGGAGTCACCTAGTGCAG,42300 fluorescence intensity (a.u.)
13,CGCGAAAGGCGTGAAACCAGTGCACGCATCACCCATCTCGCGGAGTCACCTAGTGCAG,3400 fluorescence intensity (a.u.)
14,CCATGTAAGTGTCACGTCAATGCCACGTGAGACGAAGACCCGGAGTCACCTAGTGCAG,12500 fluorescence intensity (a.u.)
15,CTCTCTTCCTCTCTCTCTCCTCCGCGTAGGATTTAGCCTGCGGAGTCACCTAGTGCAG,3880 fluorescence intensity (a.u.)
16,ATGTCGCTGTGGCTCATCCGGCCCAAGCCCATTTCCCCACCGGAGTCACCTAGTGCAG,29500 fluorescence intensity (a.u.)
17,AAGGAAGTCGTTTTGGACAGCGACACAGTCTCTAAAACACCGGAGTCACCTAGTGCAG,58900 fluorescence intensity (a.u.)
18,CAAGCCAAGTCTGAAGAAGAAGAACTAGTCATCGCTTGCCCGGAGTCACCTAGTGCAG,3820 fluorescence intensity (a.u.)
19,CGGCGAGGCGAACTCAACGGGTACGCAAAGCGAAGAGGAGCGGAGTCACCTAGTGCAG,45600 fluorescence intensity (a.u.)
20,TTTCACCCGGGACTAAAGATCGCTATCTTTAGTCCCGGATCGGAGTCACCTAGTGCAG,52600 fluorescence intensity (a.u.)
21,TGCTTCTGATACTCACGTATATTTCATACACACGTGAATGCGGAGTCACCTAGTGCAG,3210 fluorescence intensity (a.u.)
